Screening data (PubChem BioAssay)
TrxR1 substrate = qHTS Assay for Substrates of Mammalian Selenoprotein Thioredoxin Reductase 1 (TrxR1): qHTS | 390,000 tested, 0.01% active | purified TrxR1 substrate turnover, NADPH consumption readout | Potency, µM (highest dose often 114 µM), without a hit: top-dose activity change, negative = substrate turnover; further: nearly all actives have a fitted effect of over 50% in size
Target sequence (O89049 whole entry, looked up): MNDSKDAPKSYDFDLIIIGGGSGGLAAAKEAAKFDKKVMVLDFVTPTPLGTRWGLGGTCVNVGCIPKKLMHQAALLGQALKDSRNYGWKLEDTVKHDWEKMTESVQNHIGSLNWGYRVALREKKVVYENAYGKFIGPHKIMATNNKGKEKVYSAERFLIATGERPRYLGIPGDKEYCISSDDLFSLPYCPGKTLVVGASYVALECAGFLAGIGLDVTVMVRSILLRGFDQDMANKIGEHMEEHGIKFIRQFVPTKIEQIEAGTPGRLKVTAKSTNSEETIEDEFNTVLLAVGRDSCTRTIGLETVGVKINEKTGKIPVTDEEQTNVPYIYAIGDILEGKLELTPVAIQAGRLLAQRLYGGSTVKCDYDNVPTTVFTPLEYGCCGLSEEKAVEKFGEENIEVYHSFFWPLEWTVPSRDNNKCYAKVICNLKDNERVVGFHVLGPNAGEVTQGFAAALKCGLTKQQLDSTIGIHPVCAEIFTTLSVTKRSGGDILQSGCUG
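Rat TrxR1, dispensed at 90 nM, was prereduced with 400 uM NADPH (final) for 5 min at ~22 deg C, then incubated with compound 15 min before 400 uM selenite. A first-read NADPH fluorescence drop versus no-compound background flagged substrates.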
PLK1 PBD inh = qHTS for Inhibitors of PLK1-PDB (polo-like kinase 1 - polo-box domain): Primary Screen; AID 720504, 2013; 360,000 tested, 2.8% active; Plk1 PBD binding of FITC phosphopeptide, fluorescence polarization; Potency, µM, for the others: max response, negative = inhibition, most hits filed as inhibitors; further: series mostly up to about 57 µM; nearly all actives have a fitted effect of over 65% in size
VDR inhibitor = Inhibitors of the vitamin D receptor (VDR): qHTS; 400,000 tested, 0.93% active; Potency, µM, without a hit: max response, negative = inhibition, actives largely listed as inhibitors; VDR-SRC2-3 peptide fluorescence polarization, 2 h
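FP read-out; VDR + SRC2-3 coactivator peptide; 23 nl compound by pintool; 2 h RT incubation; reagents held at 4 deg C, protected from light.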
mIDH1 inhibitor = qHTS for Inhibitors of mutant isocitrate dehydrogenase 1 (IDH1): qHTS; IDH1-R132H enzyme, NADPH consumption, diaphorase/resazurin fluorescence; 390,000 tested, 0.093% active; AID 602179, 2012; Potency, µM (top dose mostly 76.6 µM), for inactives: at the highest dose activity change, negative = inhibition, most hits filed as inhibitors; Isocitrate dehydrogenase [NADP] cytoplasmic (Homo sapiens), O75874; further: nearly all actives have a fitted effect of over 65% in size
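IDH1-R132H (0.5 ug/mL) preincubated 30 min with compound, then NADPH (0.016 mM) and alpha-KG (2 mM) added; 80 min at RT, pH 7.5. Remaining NADPH coupled via diaphorase/resazurin to fluorescence (540/590 nm); concentration-response curves normalized to no-enzyme control.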
rTrxR1 inhibitor = qHTS Assay for Inhibitors of Mammalian Selenoprotein Thioredoxin Reductase 1 (TrxR1): qHTS; recombinant rTrxR1, NADPH fluorescence consumption, selenite substrate; Potency, µM (highest dose often 114 µM), inactives show at the highest dose activity change, negative = inhibition, actives largely listed as inhibitors; 390,000 tested, 1% active; AID 588453, 2011; further: nearly all actives have a fitted effect of over 65% in size
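Rat TrxR1 (90 nM in the dispensed reagent) was pre-reduced with 400 uM NADPH for 5 min at room temperature, then incubated with compound for 15 min. After 400 uM selenite was added, NADPH fluorescence (Ex 340/Em 450 nm) was followed for 8 min.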
Sfp PPTase inh = qHTS Assay for Inhibitors of Bacillus subtilis Sfp phosphopantetheinyl transferase (PPTase) | 310,000 tested, 3.5% active | Potency, µM, inactives show largest response in the series, negative = inhibition, hits mostly inhibitors | Biochemical Sfp PPTase activity, qHTS | AID 1490, 2009;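 further: the enzyme is Sfp with the accession as filed and its product quenches rhodamine fluorescence; 0% = enzyme reaction without inhibitor and -100% = no enzyme wells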
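With Hepes-Na pH 7.6 buffer containing 10 mM MgCl2, Sfp (15 nM) modified BHQ-2-YbbR (12.5 uM) using rhodamine-CoA (5 uM). Two reads 30 minutes apart at 525/598 nm yielded each well's rate.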
* = called active by the depositor; i = inactive; ? = inconclusive; . = no result shown; [ ] = remark or other dose. Most compounds without a hit are left out; they make up all but 5.2% or so of the library. The call rests on the fitted dose curve; in most records, active means well fitted curve in the direction sought with a large enough effect; inconclusive means small, poorly fitted or top-dose-only effect, or another doubt; inactive means no such curve, though single readings can be large; an effect the other way counts as inactive or inconclusive. Unless noted, on the % scale 0 is the no-effect control and ±100 the full control effect; potency means the concentration at half of the fitted maximal effect.

SMILES	TrxR1 substrate	PLK1 PBD inh	VDR inhibitor	mIDH1 inhibitor	rTrxR1 inhibitor	Sfp PPTase inh
COc1cc(-c2cc(OC)c3c(C)oc(C)c3c(=O)c2)ccc1OC(=O)c1cccc(Cl)c1	-9.7%	.	8.3%	-18.6%	0.7%	.
COC(=O)c1c(C)nc2ccccc2c1-c1ccccc1	2.9%	-5.6%	2.3%	0.0%	8.6%	10.6%
CCOC(=O)c1cc(-c2nnc(SCC(=O)Nc3ccc(F)cc3)o2)c(C)nc1C	4.0%	21.2µM*	?	-0.6%	8.8%	?
CC(=O)c1c(O)cc(O)cc1O	-2.5%	-1.2%	10.2%	-13.5%	3.55µM*	-5.6%
CCOC(=O)C1=C(C)NC(C)=C(C(=O)OCC)C1c1ccco1	-12.2%	-10.3%	-15.3%	-1.3%	-3.4%	-13.1%
Cc1cc(C)c(S(=O)(=O)/N=C2\C=CC(=O)C(Cl)=C2)c(C)c1	5.4%	28.2µM*	-24.9%	4.6%	17.8µM*	50.1µM*
O=C(Nc1cnn(Cc2ccc(Cl)cc2)c1)c1ccc([N+](=O)[O-])cc1	-12.8%	2.4%	-11.6%	-0.2%	-7.6%	-0.6%
CCOC(=O)c1c(NC(=O)CSc2nc3ccccc3o2)sc(C)c1C	5.6%	-2.6%	4.5%	1.0%	15.3%	44.7µM*
CC(=O)Nc1cccc(C(=O)N/N=C/c2cccnc2)c1	-5.9%	23.8µM*	-5.6%	-1.3%	16.9%[57.1 µM]	15.7%
CC(CN1CCCC1)OC(=O)c1ccc(Cl)cc1 (stereo not drawn)	6.9%	-3.4%	8.7%	-2.4%	30.6%	11.3%
N#C/C(=C\c1ccc(O)c(O)c1)C(=O)NCCc1ccccc1	5.0%[57.1 µM]	-5.6%	?	-3.3%	?	.
O=C(NCCC[N+]1=CC=N[C@H]1c1ccccc1)N1CCCc2nc(-c3ccc(Br)cc3)ccc21	.	.	.	.	.	9.6%
CNC(CC(=O)c1ccc([N+](=O)[O-])cc1)C(Cl)(Cl)Cl (stereo not drawn)	?	2.67µM*	17.8µM*	4.5%	0.631µM*	10µM*
COc1ccc(CNCCCSc2nnnn2C)c(OC)c1	-4.4%	.	23.5%	-16.1%	4.3%	.
CC(=O)C1=C(C)NC(SCc2cccc([N+](=O)[O-])c2)=C(C#N)C1c1ccco1 (stereo not drawn)	-8.1%	-11.3%	?	-4.0%	-14.3%	-54.7%
C/C(CCc1ccc2c(c1)OCO2)=N\N=C(/N)SC1CC(=O)N(c2ccc(Cl)cc2)C1=O (stereo not drawn)	4.2%	-10.7%	-5.0%	-1.9%	10.9%	56.2µM*
O=C(Nc1cccc(Cl)c1)OCC#CCCl	.	.	3.55µM*	.	.	?
O=C(O)C(Oc1ccc2cc(-c3ccc(Cl)cc3)c(=O)oc2c1)c1ccccc1 (stereo not drawn)	i	42.3µM*	-17.3%	4.0%	44.7µM*	?
c1ccc2c(c1)NCC1CCCN21 (stereo not drawn)	-9.2%	-24.2%	-3.0%	8.1%	79.4µM*	13.2%
O=C(Nc1cccnc1)Nc1cccc(F)c1	7.9%	4.8%	2.7%	10.6%	11.5%	20.0%
CC1=C(C(=O)N2CCOCC2)C(c2ccc(O)cc2)NC(=S)N1 (stereo not drawn)	-8.0%	-7.9%	9.6%	7.5%	-14.8%	?
COCCN1C(=O)N(c2cccc(OC)c2)C(=O)C1CC(=O)Nc1ccc(OC)cc1 (stereo not drawn)	9.3%	-3.4%	-14.1%	3.0%	20.7%	11.7%
CC#CC[N+](C)(C)CCCCCCCCCC	3.1%	6.7%	-12.1%	0.0%	12.6%	?
CCN1C(=NCc2ccc(OC)cc2)N[C@@H](c2ccccc2)[C@H](C(=O)OC)[C@H]1C	6.1%	6.3%	2.7%	17.8%	17.1%	13.8%
COC(=O)C1=C(C(=O)OC)SC2(S1)C(C(=O)OC)=C(C(=O)OC)SC1=C2c2cc(C)ccc2NC1(C)C	-18.8%	3.36µM*	?	-1.9%	-12.0%[57.1 µM]	2.82µM*
